# In the library only some 6% were active in any assay of this set; here they are far more common.
# D1 potentiator – enhances dopamine response at the human D1 receptor | potentiation, % at 10 µM | 360,000 tested, 0.036% active | P21728 | AID 504651 | HEK293 TREx D1 cells, calcium flux, dopamine EC20 potentiation; in the data active means potentiation above about 30%; further: 0% is about no effect
# Target sequence (P21728 whole entry, looked up): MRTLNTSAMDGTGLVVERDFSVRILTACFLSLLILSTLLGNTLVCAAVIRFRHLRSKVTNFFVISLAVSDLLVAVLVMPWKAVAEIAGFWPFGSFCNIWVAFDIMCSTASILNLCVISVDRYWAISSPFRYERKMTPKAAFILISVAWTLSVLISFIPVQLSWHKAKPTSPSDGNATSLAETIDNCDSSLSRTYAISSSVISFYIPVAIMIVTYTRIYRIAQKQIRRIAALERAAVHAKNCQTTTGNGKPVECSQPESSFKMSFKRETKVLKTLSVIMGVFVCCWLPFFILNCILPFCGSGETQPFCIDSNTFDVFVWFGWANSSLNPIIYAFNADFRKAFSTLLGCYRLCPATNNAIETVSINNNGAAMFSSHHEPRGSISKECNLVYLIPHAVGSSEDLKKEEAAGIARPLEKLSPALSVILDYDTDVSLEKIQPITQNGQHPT
# D1 ag – human D1 receptor agonism | P21728 | HEK293 T-REx D1 cells, calcium flux, agonist mode | activation, % at 2 µM | 360,000 tested, 1% active; in the data active means activation above about 30%; further: 0% is about no effect
#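 Agonism was scored from calcium flux recorded over 180 s (1 read/s) after pintool compound addition, following a 10-cycle baseline. Cells were inducible force-coupled HEK293 TREx D1, plated overnight at 30 C and loaded with no-wash calcium dye.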
# D1 antagonist – antagonists of human D1 dopamine receptor | activity change, negative = inhibition, % at 10 µM | P21728 | HEK293 TREx D1 cells, calcium flux, dopamine EC80; stronger effect = lower value | AID 504652 | 360,000 tested, 3.2% active; in the data active means activity change below about -30%; further: on the % scale 0 is the no-effect control and ±100 the full control effect
#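 After overnight tetracycline induction at 30 C, force-coupled D1 HEK293 cells took up a no-wash calcium dye at room temperature. Compounds were added and monitored 180 s, and the response to EC80 dopamine was then recorded.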
# D3 ag – D3 dopamine receptor (human) agonism; D3R DiscoveRx beta-arrestin cells, luminescence, 90 min; max activation, %; 410,000 tested, 0.58% active; AID 652048; in the data active means max activation above about 30%; further: 0% is about no effect
#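 Cells at 1500/well, incubated overnight, then treated with pinned compounds (dopamine as control) for 90 min at 37 degrees C. DiscoveRx reagent added for 30 - 60 minutes at room temperature; luminescence read.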
# D3 antag – antagonists of human D3 dopamine receptor. P35462. D3R cells, DiscoveRx beta-arrestin luminescence, antagonist mode; stronger effect = lower value. max response, negative = inhibition, %. 360,000 tested, 2.5% active; in the data active means max response below about -50%; further: on the % scale 0 is the no-effect control and ±100 the full control effect
#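 Cells plated overnight at 1500 cells/well, then exposed to library compounds with dopamine controls for 90 minutes at 37 degrees C. DiscoveRx reagent added for 30–60 minutes at room temperature; luminescence read, quantitative HTS format.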
# An asterisk follows results filed as active; ? = inconclusive; . = no result given.
SMILES,D1 potentiator,D1 ag,D1 antagonist,D3 ag,D3 antag
COc1ccc(NC(=S)N(CCCN2CCCC2)Cc2cccs2)cc1,1,12,-25,-27,-64*
O=C(Nc1ccc(Cl)cc1Cl)c1cccc(N2C(=O)C=CC2=O)c1,-9,11,-20,-6,-85*
Cc1cc(Cl)c(OCCCCN2CCOCC2)c(Br)c1,-5,5,-25,-5,4
Cc1ccc(NC(=O)Nc2ccc3c(c2)N(C)C(=O)CS3)cc1C,.,20,-44*,1,5
O=C(Nc1ccc(Cl)cc1Cl)c1cc(S(=O)(=O)N2CCC3(CC2)OCCO3)ccc1F,-3,2,-41*,-1,.
CSc1nsc(/C=C/Nc2ccc(F)cc2)c1C#N,-4,4,11,3,-2
N#CCCN(Cc1cccnc1)S(=O)(=O)c1ccc2ccccc2c1,0,0,-37*,-2,-10
CN(CCOCCOc1ccc(F)cc1)Cc1ccccc1,0,6,28,-20,-89*
O=C(NC1CCCc2ccccc21)c1cn2ccccc2n1 (centres undefined),-7,1,12,-1,8
CCOC(=O)c1ccccc1NC(=O)N1CCN(Cc2cc(=O)n3nc(-c4ccccc4)sc3n2)CC1,-2,2,-10,3,.
CCCCN(C)CCCNC(=O)c1ccc2c(c1)N(CC)C(=O)c1ccccc1S2=O (centres undefined),3,2,-3,-39,-84*
COCCOc1cc(NC(=O)CS(=O)CC(=O)N(C)C)c(Cl)cc1Cl (centres undefined),1,3,17,19,4
COc1ccc(C(CC(=O)NCc2ccccc2Cl)N2Cc3ccccc3C2=O)cc1OC (centres undefined),-3,1,8,-9,.
O=C(NN=Cc1ccc(O)cc1)C(=O)NN=Cc1ccc(O)cc1,.,.,.,13,3
COc1c(C)cccc1C(=O)Nc1ccc(Cl)c(-c2nc3cc(C)ccc3o2)c1,-5,4,-15,-1,.
CCCCSc1nc(O)c(C2OC(=O)c3c2ccc(OC)c3OC)c(=O)n1-c1ccccc1 (centres undefined),2,1,-34*,0,?
CCOC(=O)N1CCc2c(sc(N)c2C#N)C1,6,1,2,60*,7
COc1ccc2cc(/C=C/C(=O)N3CCN(CC(=O)N4CCCCCC4)CC3)ccc2c1,2,7,0,36*,13
Cc1ccc(C)c(N2CCN(C(=O)C3CCN(c4nc(-c5ccc(C(C)C)cc5)no4)CC3)CC2)c1,0,2,0,4,.
Cc1ccccc1-c1nc(CN2CCC(C(=O)NCCCN3CCOCC3)CC2)c(C)o1,-6,-2,8,-22,-9
O=S1(=O)N=C(N=Nc2c(O)[nH]c3ccccc23)c2ccccc21,0,4,-34*,-2,-23
COc1ccc(CNc2nc(-c3ccccc3)nn2C(=O)c2cccs2)cc1,0,37*,9,-8,-15
N#Cc1ccccc1OCC(=O)Nc1cccc(S(=O)(=O)N2CCCC2)c1,-3,5,-15,-1,-7
Cc1ccc(/C=C/c2onc(C)c2S(=O)(=O)N2CCC(C(=O)N(CCC(C)C)Cc3ccco3)CC2)cc1,-3,3,3,1,.
COc1ccc(NC(=S)Nc2ccccc2)cc1,2,0,2,6,4
SMILES,D1 potentiator,D1 ag,D1 antagonist,D3 ag,D3 antag
O=C(NC1CCCCC1)c1cccc2c1C(=O)c1ccc(-c3ccc(OC(F)(F)F)cc3)cc1S2(=O)=O,.,.,.,-20,7
CCc1cnc2c(c1SCCC(C)C)c(=O)n(C)c(=O)n2C,-1,-1,.,7,.
O=C(N/N=C/c1ccc(O)cc1O)C(=O)N/N=C/c1ccc(O)cc1O,3,12,9,40*,5
COc1cccc(N=Cc2ccc(O)cc2O)c1,-8,1,-3,34*,9
CCCNc1nc(N)nc(-c2cc(Cl)ccc2OC)n1,0,3,2,-6,-16
Cc1cc(C)c(NC(=O)COCc2cc(-c3cccs3)on2)c(C)c1,2,-1,5,-3,.
Fc1ccc(/C=C\c2nccc3c2[nH]c2ccccc23)cc1,-4,0,-5,-3,17
COc1cc(NC(=O)Cc2cccs2)c(C(=O)O)cc1OC,-3,2,-32*,11,-18
O=C1CN2C(=N1)N(Cc1ccccc1)c1ccccc12,-11,1,-87*,2,6
CCOC(=O)C1CCCN(C(=O)C2CCN(Cc3nc(-c4ccc(Cl)cc4)oc3C)CC2)C1 (centres undefined),.,.,.,-16,-28
CC(=O)Nc1ccccc1-c1nc2ccccc2n(CC(=O)c2ccc(Br)cc2)c1=O,-2,5,-7,-13,.
C=CCN1C=CC(=C/C=C(/C#N)C(=O)OCC)C=C1,13,93*,-13,-16,-28
CCn1c2ccc(C)cc2c2nnc(SCCN3CCOCC3)nc21,1,1,16,-2,-23
CC1CC(=S)Nc2ccccc2S1 (centres undefined),-2,-1,14,-2,-77*
COc1ccc(-c2cc3ccccc3nc2N)cc1OC,-5,12,-38*,4,12
CCCOc1ccc(CSC2=NCCN2)cc1[N+](=O)[O-],-7,8,4,3,0
Nc1nc(CN2CCN(Cc3ccc4c(c3)OCO4)CC2)nc(Nc2ccccc2)n1,-10,2,-47*,-4,?
Cc1ccc(C)c(N2CCN(C(=O)c3cc(C)nc4c3c(C)nn4-c3cccc(F)c3)CC2)c1,10,8,-27,9,.
COc1cc(CN2CCCC(C(=O)Nc3cccc(-n4cccn4)c3)C2)ccc1F (centres undefined),-11,13,4,-9,2
Cc1cccc(OCCC(=O)Nc2ccc(S(=O)(=O)N3CCCC3)cc2)c1,-4,3,-3,-2,-6
CCN(CC)C(=O)[C@H]1CC(CC(=O)NCCc2ccccn2)C(=O)N2CCc3c([nH]c4ccccc34)[C@]12C (some centres undefined),.,.,.,-21,-55*
CN(c1ccccc1)c1ccc(/C=C/[N+](=O)[O-])cc1,-14,140*,-52*,-1,-10
